“And” between values parts separate entries of the source, which are not always exact repeats. Equal entries are not always repeated. Among all 390,000 compounds or so, about 4,000 (1%) were called active. Inconclusive results (about 4%) are left out. Calls come from the whole dose curve; as a rule, active = well fitted inhibition curve with a large enough effect; inconclusive = small, poorly fitted or top-dose-only effect; inactive = no such curve, though single readings can be large or run the other way. Many of the other results were omitted from the sample, so actives are more common in it than they were.
Molecular target: Thioredoxin reductase 1, cytoplasmic (Rattus norvegicus) (UniProt O89049)
Sequence (O89049 whole entry, looked up): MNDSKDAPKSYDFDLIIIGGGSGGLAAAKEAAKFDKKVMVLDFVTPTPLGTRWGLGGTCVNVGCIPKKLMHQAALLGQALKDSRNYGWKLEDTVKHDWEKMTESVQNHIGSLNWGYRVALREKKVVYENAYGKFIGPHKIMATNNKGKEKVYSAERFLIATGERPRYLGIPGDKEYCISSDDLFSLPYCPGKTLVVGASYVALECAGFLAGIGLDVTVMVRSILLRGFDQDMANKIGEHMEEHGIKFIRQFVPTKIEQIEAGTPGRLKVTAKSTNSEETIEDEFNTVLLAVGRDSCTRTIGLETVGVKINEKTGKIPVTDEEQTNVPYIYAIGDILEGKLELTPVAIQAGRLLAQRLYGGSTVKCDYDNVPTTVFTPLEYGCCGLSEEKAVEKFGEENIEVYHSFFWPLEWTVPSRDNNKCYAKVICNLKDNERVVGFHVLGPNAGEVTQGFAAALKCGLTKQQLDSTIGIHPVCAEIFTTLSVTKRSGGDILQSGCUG
Assay: qHTS Assay for Inhibitors of Mammalian Selenoprotein Thioredoxin Reductase 1 (TrxR1): qHTS; note: nearly all actives have a fitted effect of over 65% in size
Details: recombinant rTrxR1, NADPH fluorescence consumption, selenite substrate; series mostly up to 114 µM; activity change, negative = inhibition: at the top concentration
Text: The selenoprotein thioredoxin reductase (TrxR; EC 1.8.1.9) is a FAD containing homodimeric pyridine nucleotide-disulfide oxidoreductase with many cellular roles. Together with NADPH and its prime substrate thioredoxin (Trx), the enzyme forms the core of the Trx system. The mammalian Trx system exerts a wide spectrum of functions including redox regulation, antioxidant defense, regulation of transcription factors as well as support of cell growth and replication. Many of these functions involve the reduction of Trx, which may subsequently reduce a number of different substrates including ribonucleotide reductase, peroxiredoxins or NFkB. Mammalian TrxR itself also has a broad substrate specificity, reducing both protein and non-protein substrates, including low molecular weight compounds such as dehydroascorbate, lipoic acid, ubiquinone, and juglone. In addition, several drugs in clinical use for anticancer treatment are indeed known to target TrxR1.
This BioAssay is a validation of an NADPH fluorescence-based, dual-purpose qHTS rTrxR1 assay designed to find potential inhibitors and substrates of rTrxR1. For this particular BioAssay, actives are potential inhibitors. See related BioAssay for substrate data deposition.
NIH Molecular Libraries Probe Production Network [MLPCN]
NIH Chemical Genomics Center [NCGC]
Assay Provider: Elias Arner, Karolinska Institute
Assay protocol: 2 uL of reagents (buffer in column 4 as negative control and 90 nM rTrxR1 in columns 1-3 and 5-48) were dispensed into Greiner black solid-bottom 1,536-well assay plates, followed by 1 uL of NADPH (400 uM final concentration) to each well. The plates were centrifuged at 1000 rpm for 15 seconds and subsequently incubated for 5 min at room temperature (~22 deg C) to allow for rTrxR1 reduction. Compounds (23 nL) were then transferred via Kalypsys pin tool equipped with 1536-pin array (10 nL slotted pins, V&P Scientific, San Diego, CA). In addition, a duplicate 2-fold serial dilution of the control compounds auranofin, a known gold-based TrxR1 inhibitor, and juglone (5-hydroxy-1,4-naphthoquinone), a natural TrxR1 substrate, were pin-transferred to columns 2 and 3, respectively. After incubation for 15 min at room temperature (~22 deg C), 1 uL of selenite (400 uM final concentration) were dispensed to each well. The plate was immediately transferred to a ViewLux high-throughput CCD imager (PerkinElmer), wherein kinetic measurements of NADPH fluorescence (Ex 340 nm, Em 450 nm) were acquired (8 minute kinetic read, see Table 1). Read 1 was utilized to assess the capacity of a compound to serve as an rTrxR1 substrate, i.e. a decrease in NADPH fluorescence compared to the no-compound background is an indication of a substrate behavior for that particular compound. For inhibitory activity of a compound, delta values, computed as the difference in fluorescence intensity between the first and last reads of an 8-minute time kinetic window, were used. All reagents were diluted in an assay buffer consisting of 50 mM Tris-HCl, pH 7.5, 2 mM EDTA, and 0.01% Tween-20.
Throughout the screen, reagent bottle and all liquid lines were made light-tight to minimize reagent degradation. All screening operations were performed on a fully integrated robotic system (Kalypsys, San Diego, CA) containing one RX-130 and two RX-90 anthropomorphic robotic arms (Staubli, Duncan, SC). Library plates were screened starting from the lowest and proceeding to the highest concentration, and a 'double-pinning' step of the highest concentration was required to access higher concentrations of compounds. Vehicle-only plates, with DMSO being pin-transferred to the columns 5-48, were inserted uniformly at the beginning and the end of each library in order to monitor and record any shifts in the background, which can be affected by reagent dispensers or loss in enzyme activity over time. […]
% is set by controls: 0 for no effect and ±100 for the full control effect; potency is the fitted concentration of half-maximal effect.

Compound	Potency	activity change, negative = inhibition
COc1ccc(NC(=O)c2cn(CCC#N)nc2-c2ccc([N+](=O)[O-])cc2)cc1	–	13.3% [at 57.1 µM] (inactive)
CC1=CC(=Cc2sc3ccccc3[n+]2C)C=C(C)O1	–	-17.2% (inactive)
CCOc1ccc(-c2cc(C)n3nc(C(=O)Nc4ccc(C)c(C)c4)cc3n2)cc1	–	47.3% (inactive)
CN(C)CCCN=Cc1c(O)n(Cc2ccco2)c(=O)[nH]c1=O	–	40% [at 57.1 µM] (inactive)
CC(=O)Cc1ccc(OC(C)C)cc1	–	-10.4% [at 57.1 µM] (inactive)
O=C1NC(=O)C(Cc2ccccc2)C(=O)N1	–	-9.71% [at 2.29 µM] (inactive)
CC(=O)c1c(O)c(C)c(O)c(Cc2c(O)c3c(c(C(=O)/C=C/c4ccccc4)c2O)OC(C)(C)C=C3)c1O	28.2 µM (active) and 11.2 µM (active)	–
COC(=O)C1=C(c2ccc(F)cc2OCc2ccccc2)C[C@@H]2CC[C@H]1N2C(=O)NCc1ccc(Cl)cc1	–	18.9% (inactive)
CCC(=O)c1ccc(OCC(=O)N2CCN(CC(=O)Nc3ccc(C)cc3)CC2)cc1	–	8.72% (inactive)
Cc1ccnc(-n2c(C)cc(/C=C3\C(=O)NC(=S)N(C)C3=O)c2C)c1	35.5 µM (active)	–
CCCCN1C2CCC1CC(OC(c1ccc(F)cc1)c1ccc(F)cc1)C2 (stereo not given)	–	3.2% (inactive)
C=CCN1CCC23c4c5ccc(O)c4O[C@H]2C(=O)CC[C@@]3(O)C1C5 (stereo not given in full)	inactive	–
c1cncc(CNCCc2c[nH]c3ccccc23)c1	–	13% (inactive)
CC(C)(C)c1ccc(CN2C(=O)CN=C(c3ccccc3)c3ccccc32)cc1	–	1.72% (inactive)
O=C(O)C1CSC(c2cccnc2)N1 (stereo not given)	–	23.3% [at 57.1 µM] (inactive)
CCNc1nc2[nH]c(=O)c3c(c2s1)OC(N)=C(C#N)C3c1cccs1 (stereo not given)	–	-8.85% (inactive)
COc1ccc(-n2c(-c3ccccc3)nc3ccccc3c2=O)cc1	–	11.3% (inactive)
C=CCN1C(=O)NC(=O)/C(=C/c2ccc(OCC(=O)Nc3ccc(C)cc3)cc2)C1=O	20 µM (active)	–
CCC1(C)CC(=O)NC1=O (stereo not given)	inactive	–
COc1ccc(-c2nc(CS(=O)CC(=O)N3CCC4(CC3)OCCO4)c(C)o2)cc1 (stereo not given)	7.08 µM (active)	–

Compound	Potency	activity change, negative = inhibition
ClCCN(CCCl)c1ccc(C=Nc2ccc(/C=C/c3ccnc4ccccc34)cc2)cc1	–	-2.65% (inactive)
CCN1C(=O)C(=Cc2c(C)n(CC(=O)NCC3CCCO3)c3ccccc23)C(=O)N(CC)C1=S (stereo not given)	11.2 µM (active)	–
OCC#CC[N+]1(CC#Cc2ccccc2)CCCC1	–	-2.45% (inactive)
CO[C@H]1[C@@H](O)[C@@H](C)O[C@H](O[C@H]2[C@H](Oc3cccc4c(O)c5c(=O)oc6ccc(C)c7c(=O)oc(c34)c5c67)O[C@H](C)[C@H](O)[C@@H]2O)[C@@H]1O	–	3.86% (inactive)
CCOP(=O)(OCC)C(NC(=O)c1ccc(OC)cc1)C(Cl)(Cl)Cl (stereo not given)	–	16.1% (inactive)
c1ccc(CCNC2CCCCCC2)cc1	–	8.58% (inactive)
CC(=O)NBr	inactive	–
Cc1ccc(-n2c(C)cc(/C=C3\C(=O)NC(=O)N(C)C3=O)c2C)cc1C	–	-0.889% (inactive)
O=C1N=c2ccccc2=C/C1=C\c1c(O)[nH]c(=S)[nH]c1=O	17.8 µM (active)	–
Cc1cc(C=C2C(=O)NC(=O)NC2=O)c(C)n1-c1ccncc1	–	-45.2% (inactive)
COc1ccc(S(=O)(=O)NCc2ccc(C(=O)N3CCC4(CC3)OCCO4)cc2)cc1	–	-0.636% (inactive)
O=P1(Oc2ccccc2)CC(O)C(O)C(COCc2ccccc2)O1 (stereo not given)	–	14.5% (inactive)
CN(C)CC1Oc2ccccc2OC1(O)c1ccccc1 (stereo not given)	0.398 µM (active)	–
O=C(O)C1C2CCC(O2)C1C(=O)O (stereo not given)	–	-1.83% (inactive)
N#Cc1c(Cl)c(Cl)c(Cl)c(C#N)c1Cl	0.282 µM (active)	–
CC[C@H]1CN2CCc3cc(OC)c(OC)cc3[C@@H]2C[C@@H]1C[C@H]1NCCc2cc(OC)c(OC)cc21	inactive	–
CC(=O)c1ccc(OC(NC(=O)Cc2ccccc2)C(Cl)(Cl)Cl)cc1 (stereo not given)	10 µM (active)	–
O=c1c2ccccc2nc(/C=C/c2ccc(F)cc2)n1-c1ccccc1O	–	9.77% [at 57.1 µM] (inactive)
COC1=C[C@@H]2[C@@H]3Cc4ccc(OC)c(O)c4[C@]2(CCN3C)CC1=O	–	-6.63% (inactive)
Cc1ccccc1NC(=O)COC(=O)c1cc(C)n(C2CC2)c1C	–	-13.9% (inactive)

— PubChem BioAssay AID588453 (National Center for Advancing Translational Sciences (NCATS), 2011)
